The source of these data is PubChem BioAssay.

A short description of assay [1]: rapamycin-like changes in RPL19A-GFP expression – cell-based, S. cerevisiae, multiplex flow cytometry, primary screen (AID 1862; in the data active means percent of DMSO control GFP below about 86%;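 further: lower values mimic rapamycin by blocking the RPL19A rise seen in DMSO cells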). Conditions: S. cerevisiae RPL19A-GFP strain, flow cytometry fluorescence, 3 h; at 10 µM; stronger effect = lower value.
A short description of assay [2]: TOR pathway GLN3 branch reporter MEP2-GFP changes – S. cerevisiae, multiplex flow cytometry, primary screen (AID 1867;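 active means GFP response, as percent of the DMSO control, above the screen-wide mean plus 3 SD, about 139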;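 further: median GFP channel fluorescence of barcode-gated MEP2-GFP cells measured by flow cytometry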). Conditions: S. cerevisiae MEP2-GFP strain, 3 h, at 10 µM, stronger effect = higher value, 100% means same as DMSO wells. (A flow cytometer gives signals particle by particle.)
The nature of assay [3]: TOR pathway RTG branch CIT2 reporter changes – S. cerevisiae, GFP fusion, multiplex flow cytometry, primary screen (AID 1870;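 active means percent response above a set limit, the screen-wide mean plus 3 SD, cut at about 130% in these data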;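 further: barcoded CIT2-GFP strain pooled with four other GFP strains with rapamycin as positive control; median GFP fluorescence per well over plate mean of DMSO wells so 100% = DMSO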). To be noted: S. cerevisiae CIT2-GFP expression, 3 h, at 10 µM, stronger effect = higher value.
The nature of assay [4]: TOR pathway LAP4-GFP level changes – S. cerevisiae, multiplex flow cytometry, primary screen (AID 1873;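 active means GFP signal, as percent of the solvent control, above the screen mean plus 3 SD, about 149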). To be noted: S. cerevisiae LAP4-GFP expression, 3 h, at 10 µM, stronger effect = higher value.
Assay [5] is described as follows: yeast AGP1-GFP level changes, GLN3 branch – cell-based, multiplex flow cytometry, S. cerevisiae, primary screen (AID 1887;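 active means GFP signal above the screen-wide mean plus 3 SD, that is over about 124.5% of the solvent control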;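 further: AGP1-GFP fusion strain of S. cerevisiae within a five-strain barcoded multiplex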). To be noted: 3 h, at 10 µM, stronger effect = higher value.
Assay [6] can be described thus: reduced mouse 2C T cell binding to pMHC/ICAM-1 vesicles – MLPCN validation set, flow cytometry, LFA-1/ICAM-1 modulator project, pilot screen (AID 2523;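 active means response below a set limit, under 55% cells CD8-positive and vesicle-bound, and CD8 cells' 90th-percentile brightness under 279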;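 on vesicle binding response: mean PE anti-B7-1 fluorescence of CD8+ cells relative to row control; 100% = QL9-loaded vesicles with DMSO vehicle in the same plate row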). Conditions: 2C mouse CD8+ T cells, at 7 µM, stronger effect = lower value; double positive events: measured here: CD8+/vesicle+ event percentage.
Assay [7] has as its target Integrin beta-1 (Homo sapiens) + Integrin alpha-4 (Homo sapiens) (UniProt P13612+P05556). Description: alpha4beta1 integrin LIBS antibody binding reduction – U937 cells, HUTS-21 mAb, flow cytometry, validation set, VLA-4 allosteric modulator project, pilot screen (AID 2674;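 active means inhibition above 50%, about 3 SD of the validation set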;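 further: antibody binding induced by the VLA-4 ligand LDV present at three times its Kd; 0% = LDV ligand with antibody and no compound and 100% = antibody without LDV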). Conditions: HUTS-21 LIBS mAb binding, at 6.7 µM, stronger effect = higher value, binding induced by LDV ligand.

Assay [8] can be described thus: calorie-restriction mimetic ROS inhibitors, yeast – validation compound set, pilot screen (AID 2706;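 active means superoxide response below 65% of plate, a cut near 3 SD across the whole screen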;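 further: yeast exposed to compound for one week at 30 degrees C before staining; 100% = mean of all compound wells on the same plate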). Conditions: S. cerevisiae aging, superoxide DHE fluorescence; at 10 µM; stronger effect = lower value.
Assay [9] concerns the target Beta-adrenergic receptor kinase 1 (Homo sapiens) (UniProt P25098). As to the kind of experiment: GRK2 binders displacing RNA aptamer, biochemical, validation, human GRK2, bead flow cytometry (AID 488806;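 active means aptamer binding inhibition above 30%, about 3 SD of noise from non-fluorescent compounds; inactive means inhibition at or below 30%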). To be noted: bead-bound GRK2, FAM-aptamer displacement, at 10 µM, stronger effect = higher value.
The target of assay [10] is Beta-2 adrenergic receptor (Homo sapiens) (UniProt P07550). Description: agonist-induced loss of surface beta2AR – cell-based, FAP fluorogen, flow cytometry, validation set, pilot screen (AID 504459;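 active means percent response above 42, roughly 3 SD of non-fluorescent test compounds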;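 further: agonist-driven loss of surface beta2AR via internalization measured by FAP dye flow cytometry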). Conditions: Am2.2-beta2AR cells, at 10 µM, stronger effect = higher value.
Assay [11] deals with AP-2 complex subunit beta (Homo sapiens) (UniProt P63010). Description: beta-arrestin/AP2 interaction blockers – biochemical, validation set, GST-AP2 beads, flow cytometry, pilot screen (AID 504541;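 active means inhibition above 54%, about 3 SD of non-fluorescent compounds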;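 further: AP2 carries R879A mutation and is captured from E. coli lysate; bead-bound FITC arrestin peptide fluorescence measuring arrestin peptide binding to AP2; 0% = DMSO wells and 100% = excess unlabeled arrestin peptide control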). To be noted: FITC arrestin peptide, at 10 µM, stronger effect = higher value, AP2 beta2 appendage fragment, R879A mutant.
Assay [12] in a line: cytosolic pH regulators acting via V-ATPase – S. cerevisiae, pHLuorin, HTS validation (AID 504600).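 Further: plate controls were DMSO for no effect and reference compound for full effect.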 To be noted: V-ATPase proton transport, at 10 µM, stronger effect = higher value.
Assay [13] deals with anti-desmoglein-3 scFv antibody binding to human DSG3. As to the kind of experiment: blockers of pathogenic pemphigus antibody–desmoglein-3 binding – biochemical, validation compound set, bead-based, flow cytometry, pilot screen (AID 588368;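 active means binding below the plate cutoff, the plate median minus 3 SD, with a reading above zero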;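 further: signal is the median channel fluorescence of bead-bound GFP antibody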). To be noted: Protein G beads, DSG3-Fc, scFv-GFP binding, at 10 µM, stronger effect = lower value.
Assay [14] can be described thus: Nile Red efflux blockade in pump-expressing yeast – validation compound set, multiplex, phenotypic, pilot screen (AID 588506;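 active means efflux inhibition above 0.42, the validation set average plus 4 SD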;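 further: Nile Red retained in cells so higher fluorescence means more efflux inhibition; 0 = negative control wells and 1 = enniatin B 25 µM full block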). To be noted: S. cerevisiae pump-expressing triplex, Nile Red efflux flow cytometry; at 10 µM; stronger effect = higher value; the pumps come from Candida albicans.
Assay [15] deals with ATP-binding cassette sub-family B member 6 (Homo sapiens) (UniProt Q9NP58). Description: blockers of ABCB6-driven porphyrin uptake – K562-ABCB6 cells, flow cytometry, validation set, pilot screen (AID 588550;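 active means inhibition above the screen-wide mean plus 3 SD, about 51%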;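 further: 0% = DMSO wells and 100% = benzethonium chloride 70 µM positive control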). Conditions: K562-ABCB6 porphyrin accumulation, 1 h, at 10 µM, stronger effect = higher value.
Assay [16] is described as follows: AML differentiation inducers, ER-HoxA9 marrow cells – cell-based, GFP/MAC1 double positive, flow cytometry, validation set, primary screen (AID 588685;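 active means differentiation response of at least 50%, scaled between solvent and reference control, from cells with both markers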;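 further: compound exposure lasts four days before antibody staining and flow analysis; 0% = DMSO wells and 100% = 5 µM fulvestrant positive control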). To be noted: stronger effect = higher value, normalized: vehicle 0, fulvestrant 100.

As a reminder, the inhibition is the drop in the measured response relative to a control, in per cent.

Results filed as inconclusive are left out. Calls of active or inactive are those of the source. Unless noted, no stated cut-off is given here; in the data, active means response above about 15%; inactive means the rest.

Sequence of Beta-2 adrenergic receptor (Homo sapiens) (P07550 whole entry, looked up): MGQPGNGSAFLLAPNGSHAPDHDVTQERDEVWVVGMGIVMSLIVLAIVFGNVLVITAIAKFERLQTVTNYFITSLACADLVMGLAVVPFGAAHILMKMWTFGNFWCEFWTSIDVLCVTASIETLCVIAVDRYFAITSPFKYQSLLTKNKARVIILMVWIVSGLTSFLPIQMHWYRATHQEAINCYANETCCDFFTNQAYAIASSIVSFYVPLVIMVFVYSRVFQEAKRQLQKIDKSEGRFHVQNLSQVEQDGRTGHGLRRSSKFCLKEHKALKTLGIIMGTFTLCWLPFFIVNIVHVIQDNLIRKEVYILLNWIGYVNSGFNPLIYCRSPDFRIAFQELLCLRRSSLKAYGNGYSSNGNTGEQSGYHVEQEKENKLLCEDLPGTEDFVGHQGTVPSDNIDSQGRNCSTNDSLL
Sequence of AP-2 complex subunit beta (Homo sapiens) (P63010 whole entry, looked up, the tested form may be a part, one chain of several): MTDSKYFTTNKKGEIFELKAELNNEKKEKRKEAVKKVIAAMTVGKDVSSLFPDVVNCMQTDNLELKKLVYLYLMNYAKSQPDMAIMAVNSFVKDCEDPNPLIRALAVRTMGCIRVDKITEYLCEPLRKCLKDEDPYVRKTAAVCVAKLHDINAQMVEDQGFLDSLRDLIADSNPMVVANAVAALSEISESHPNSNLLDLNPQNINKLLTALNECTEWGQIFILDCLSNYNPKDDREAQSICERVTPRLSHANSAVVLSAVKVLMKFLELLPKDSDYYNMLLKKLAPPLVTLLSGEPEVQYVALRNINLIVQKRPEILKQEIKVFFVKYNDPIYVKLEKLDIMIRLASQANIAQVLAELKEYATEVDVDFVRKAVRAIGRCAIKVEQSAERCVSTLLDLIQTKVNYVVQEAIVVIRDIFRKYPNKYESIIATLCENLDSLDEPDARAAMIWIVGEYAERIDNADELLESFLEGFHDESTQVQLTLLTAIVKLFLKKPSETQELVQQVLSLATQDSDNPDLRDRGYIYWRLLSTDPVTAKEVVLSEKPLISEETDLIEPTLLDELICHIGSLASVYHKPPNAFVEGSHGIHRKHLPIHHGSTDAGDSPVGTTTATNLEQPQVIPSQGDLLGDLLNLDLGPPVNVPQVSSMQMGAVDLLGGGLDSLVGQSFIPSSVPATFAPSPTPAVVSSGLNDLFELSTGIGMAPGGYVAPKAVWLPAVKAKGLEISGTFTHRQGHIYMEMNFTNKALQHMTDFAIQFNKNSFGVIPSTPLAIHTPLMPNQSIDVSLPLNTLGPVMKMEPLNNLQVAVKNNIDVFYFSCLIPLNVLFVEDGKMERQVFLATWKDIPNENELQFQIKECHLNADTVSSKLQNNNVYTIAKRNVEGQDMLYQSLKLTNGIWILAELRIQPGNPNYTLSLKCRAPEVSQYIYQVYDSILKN
Sequence of Integrin beta-1 (Homo sapiens) + Integrin alpha-4 (Homo sapiens) (P05556 whole entry, looked up): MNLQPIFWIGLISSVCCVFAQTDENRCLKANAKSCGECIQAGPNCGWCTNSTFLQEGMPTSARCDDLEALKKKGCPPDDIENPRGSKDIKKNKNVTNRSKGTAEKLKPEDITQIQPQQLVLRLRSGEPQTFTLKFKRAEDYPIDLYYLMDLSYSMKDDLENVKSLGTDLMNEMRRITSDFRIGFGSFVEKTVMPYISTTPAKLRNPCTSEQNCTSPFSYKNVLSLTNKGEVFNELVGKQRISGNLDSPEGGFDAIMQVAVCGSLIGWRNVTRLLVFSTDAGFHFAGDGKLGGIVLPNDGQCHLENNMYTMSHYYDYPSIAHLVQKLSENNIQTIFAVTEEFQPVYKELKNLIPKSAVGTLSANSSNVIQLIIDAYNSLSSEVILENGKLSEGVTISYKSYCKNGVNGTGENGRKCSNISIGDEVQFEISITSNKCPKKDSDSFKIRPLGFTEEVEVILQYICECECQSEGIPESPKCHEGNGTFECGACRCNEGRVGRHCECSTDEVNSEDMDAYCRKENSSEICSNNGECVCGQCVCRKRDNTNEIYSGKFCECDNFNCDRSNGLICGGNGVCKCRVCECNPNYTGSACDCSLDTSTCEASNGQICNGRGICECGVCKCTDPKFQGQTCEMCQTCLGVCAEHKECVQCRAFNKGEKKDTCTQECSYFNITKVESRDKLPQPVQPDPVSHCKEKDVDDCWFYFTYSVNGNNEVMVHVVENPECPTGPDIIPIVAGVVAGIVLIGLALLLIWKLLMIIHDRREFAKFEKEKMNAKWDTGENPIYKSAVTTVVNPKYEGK
Sequence of Integrin beta-1 (Homo sapiens) + Integrin alpha-4 (Homo sapiens) (P13612 whole entry, looked up): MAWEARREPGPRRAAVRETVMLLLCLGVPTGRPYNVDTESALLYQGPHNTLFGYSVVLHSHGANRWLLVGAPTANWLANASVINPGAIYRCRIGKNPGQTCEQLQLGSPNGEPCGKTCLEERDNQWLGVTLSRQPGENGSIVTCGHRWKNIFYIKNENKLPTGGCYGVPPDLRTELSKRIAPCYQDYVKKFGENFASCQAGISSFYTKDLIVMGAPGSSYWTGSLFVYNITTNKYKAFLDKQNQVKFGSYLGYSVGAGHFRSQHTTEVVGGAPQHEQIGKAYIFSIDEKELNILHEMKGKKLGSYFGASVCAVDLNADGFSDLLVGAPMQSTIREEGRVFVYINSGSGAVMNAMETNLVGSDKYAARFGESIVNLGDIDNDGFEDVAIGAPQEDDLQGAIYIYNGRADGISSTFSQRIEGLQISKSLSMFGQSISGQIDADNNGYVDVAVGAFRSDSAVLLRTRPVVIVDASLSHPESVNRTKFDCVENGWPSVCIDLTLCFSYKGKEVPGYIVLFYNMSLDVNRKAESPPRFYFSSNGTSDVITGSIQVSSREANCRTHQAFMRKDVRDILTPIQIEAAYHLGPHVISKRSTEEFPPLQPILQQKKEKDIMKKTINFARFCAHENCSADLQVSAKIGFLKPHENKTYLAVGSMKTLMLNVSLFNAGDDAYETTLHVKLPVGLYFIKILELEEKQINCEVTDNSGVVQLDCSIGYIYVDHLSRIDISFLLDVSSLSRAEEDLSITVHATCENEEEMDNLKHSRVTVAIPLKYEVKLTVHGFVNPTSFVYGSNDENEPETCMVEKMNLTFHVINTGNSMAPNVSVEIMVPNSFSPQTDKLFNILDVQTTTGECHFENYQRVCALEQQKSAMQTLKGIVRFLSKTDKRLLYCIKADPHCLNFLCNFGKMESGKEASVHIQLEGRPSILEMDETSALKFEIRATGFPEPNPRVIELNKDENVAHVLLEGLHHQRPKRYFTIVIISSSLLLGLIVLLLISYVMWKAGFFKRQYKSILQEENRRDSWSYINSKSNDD
Sequence of ATP-binding cassette sub-family B member 6 (Homo sapiens) (Q9NP58 whole entry, looked up): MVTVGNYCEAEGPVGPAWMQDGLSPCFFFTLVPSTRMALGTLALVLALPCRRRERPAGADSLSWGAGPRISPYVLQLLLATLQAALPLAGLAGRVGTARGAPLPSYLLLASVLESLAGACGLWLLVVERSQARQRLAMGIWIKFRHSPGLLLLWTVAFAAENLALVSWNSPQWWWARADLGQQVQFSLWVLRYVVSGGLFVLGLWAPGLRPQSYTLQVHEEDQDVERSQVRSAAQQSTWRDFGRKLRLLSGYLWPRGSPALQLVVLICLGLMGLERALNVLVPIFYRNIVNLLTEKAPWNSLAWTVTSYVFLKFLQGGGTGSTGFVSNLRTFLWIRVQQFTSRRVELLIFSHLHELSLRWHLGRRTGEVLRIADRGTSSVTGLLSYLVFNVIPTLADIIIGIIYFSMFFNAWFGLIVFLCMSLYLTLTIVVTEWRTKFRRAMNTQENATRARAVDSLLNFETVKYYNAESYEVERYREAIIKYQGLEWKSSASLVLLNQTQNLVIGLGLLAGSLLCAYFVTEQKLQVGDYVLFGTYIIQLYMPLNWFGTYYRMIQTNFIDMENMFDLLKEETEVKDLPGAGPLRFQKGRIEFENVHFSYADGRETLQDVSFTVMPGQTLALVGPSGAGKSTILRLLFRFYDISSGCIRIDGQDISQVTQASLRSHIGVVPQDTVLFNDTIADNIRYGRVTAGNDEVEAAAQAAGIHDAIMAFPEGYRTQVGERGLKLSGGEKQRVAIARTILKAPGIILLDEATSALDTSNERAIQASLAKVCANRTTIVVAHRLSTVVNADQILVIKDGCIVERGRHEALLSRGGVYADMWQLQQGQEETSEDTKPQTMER
Sequence of Beta-adrenergic receptor kinase 1 (Homo sapiens) (P25098 whole entry, looked up): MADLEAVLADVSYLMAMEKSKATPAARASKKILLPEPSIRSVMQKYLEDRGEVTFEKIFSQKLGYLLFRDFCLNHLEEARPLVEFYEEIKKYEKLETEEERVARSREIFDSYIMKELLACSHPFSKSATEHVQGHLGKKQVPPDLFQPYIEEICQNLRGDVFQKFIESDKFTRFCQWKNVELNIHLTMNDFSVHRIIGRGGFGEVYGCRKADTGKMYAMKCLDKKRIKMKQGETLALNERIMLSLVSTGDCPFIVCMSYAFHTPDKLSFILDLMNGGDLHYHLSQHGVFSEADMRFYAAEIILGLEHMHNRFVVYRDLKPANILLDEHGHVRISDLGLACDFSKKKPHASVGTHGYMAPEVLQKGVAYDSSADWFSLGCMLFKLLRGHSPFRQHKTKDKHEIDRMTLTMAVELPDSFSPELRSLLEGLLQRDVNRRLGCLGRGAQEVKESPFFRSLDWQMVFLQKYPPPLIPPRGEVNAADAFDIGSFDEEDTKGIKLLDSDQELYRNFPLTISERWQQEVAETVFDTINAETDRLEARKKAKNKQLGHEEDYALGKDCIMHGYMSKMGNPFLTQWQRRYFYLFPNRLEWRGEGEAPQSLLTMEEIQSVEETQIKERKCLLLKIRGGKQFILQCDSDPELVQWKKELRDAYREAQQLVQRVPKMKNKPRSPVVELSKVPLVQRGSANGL

Consider `CC1(C)CC(C(CC(=O)O)c2ccccc2)CCO1` (stereo not drawn), for which the percent of DMSO control GFP in [1] is 97.6% (inactive). Besides, the GFP response vs DMSO in assay [2] is 103% (inactive); in [4] it was 109% (inactive). For the same compound, the percent response of DMSO control in assay [3] is 99.6% (inactive). The GFP response, % of DMSO in assay [5] was 102% (inactive). In [6], this compound yielded a double positive events of 58.1%. In addition, the vesicle binding response in assay [6] is 155% (inactive). The inhibition was -1.79% (inactive) in assay [7], 48.1% (inactive) in assay [11] and 2% (inactive) in assay [15]. For the same compound, the superoxide response (% of plate) in assay [8] was 99.7% (inactive). Besides, the aptamer binding inhibition in assay [9] is 0% (inactive). Further, the response was -5.23% (inactive) in assay [10] and -5.35% (inactive) in assay [12]. Moreover, the binding (% of control) in assay [13] was 95.7% (inactive). Besides, the efflux inhibition (fraction of control) in [14] was 0.05 (inactive). The differentiation response in assay [16] was 37.6% (inactive).
As for `O=C(O)CP(=O)(O)O`, the percent of DMSO control GFP in assay [1] is 97.2% (inactive). Also, the GFP response vs DMSO in assay [2] and in [4] was 105% (inactive) throughout. In [3], the percent response of DMSO control is 93.4% (inactive). Besides, the GFP response, % of DMSO in assay [5] was 96.8% (inactive). Further, the double positive events in assay [6] was 66.7%. Moreover, the vesicle binding response in assay [6] was 206% (inactive). Besides, the inhibition in assay [7] is 11% (inactive); in [11], 3.17% (inactive); in assay [15] it was 16% (inactive). Also, in assay [8], the superoxide response (% of plate) is 99% (inactive). The aptamer binding inhibition in assay [9] was 6% (inactive). The response was 6.2% (inactive) in [10] and -1.85% (inactive) in [12]. In addition, in [13], the binding (% of control) was 105% (inactive). Further, the efflux inhibition (fraction of control) in assay [14] was 0.03 (inactive). In addition, the differentiation response in assay [16] is -4.57% (inactive).
Consider `CC(=O)NC(Cc1c[nH]c2ccccc12)C(=O)N/N=C/c1ccccc1` (stereo not drawn), for which the percent of DMSO control GFP in [1] was 98.6% (inactive). The GFP response vs DMSO in assay [2] is 108% (inactive); in assay [4] it was 99.1% (inactive). In addition, the percent response of DMSO control in assay [3] was 104% (inactive). Also, the GFP response, % of DMSO in assay [5] is 98.6% (inactive). This compound had a double positive events in [6] of 62.8%. The vesicle binding response in assay [6] was 200% (inactive). Moreover, the inhibition in [7] was -15.8% (inactive); in assay [11], 60.7% (active); in assay [15], -12% (inactive). In addition, the superoxide response (% of plate) in assay [8] is 98% (inactive). In assay [9], the aptamer binding inhibition is -3% (inactive). In addition, the response in assay [10] is -1.6% (inactive); in assay [12] it was -13.1% (inactive). Also, in assay [13], the binding (% of control) was 104% (inactive). For the same compound, the efflux inhibition (fraction of control) in [14] is 0 (inactive). Besides, the differentiation response in assay [16] was -3.11% (inactive).
With `CC(C(=O)O)c1cccc(C(=O)c2ccccc2)c1` (stereo not drawn), the percent of DMSO control GFP in [1] was 102% (inactive). In addition, the figures for the GFP response vs DMSO in [2] and in assay [4] were 107% (inactive) and 110% (inactive), respectively. In addition, the percent response of DMSO control in assay [3] was 97.6% (inactive). Moreover, the GFP response, % of DMSO in assay [5] was 107% (inactive). Moreover, in assay [6], the double positive events turned out to be 67.3%. The vesicle binding response in assay [6] is 145% (inactive). The inhibition in assay [7] was 4.27% (inactive); in assay [11], -7.83% (inactive); in [15], 20% (inactive). In assay [8], the superoxide response (% of plate) was 97.3% (inactive). Also, in assay [9], the aptamer binding inhibition was 4% (inactive). Moreover, the results for the response in assay [10] and in [12] were 6.64% (inactive) and -2.55% (inactive), respectively. Further, the binding (% of control) in assay [13] is 101% (inactive). For the same compound, the efflux inhibition (fraction of control) in assay [14] was 0.36 (inactive). For the same compound, the differentiation response in [16] is -7.5% (inactive).
